Data taken from PubChem BioAssay (NCI).
The panel holds about 83,000 compounds, 20% with a hit somewhere; the sample as a whole holds those more often.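 In brief: 96-well plates, 48 h treatment, single concentration, percent growth endpoint.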 Calls of active or inactive are those of the source. Rule for the calls: active = growth percent below 10; inactive = the rest.

System: HL-60(TB) leukemia
Assay: NCI-60 one-dose screen, 48 h (100 = growth as untreated, 0 = no growth, -100 = all killed)
Details: 10 µM unless noted

SMILES | growth
CC(SC(C)C(=O)N/N=C/c1cccc(Cl)c1)C(=O)N/N=C\c1cccc(Cl)c1 (stereo not given) | 82.8% (inactive)
COc1cc(OC)c(/C=C/S(=O)(=O)Cc2ccc(OC)c(NCC(=O)O)c2)c(OC)c1 | -32% (active)
CCCN(CCC)CN(CCC)CCC | 93.5% (inactive)
O=C(Nc1cc(=O)[nH]c(=O)[nH]1)C(Cl)Cl | 99.4% (inactive)
O=C(Nc1ccccc1F)Nc1ccccc1Cl | 52% (inactive)
NS(=O)(=O)c1ccc(N=Nc2c(O)n(Cc3ccccc3)c3ccc(Cl)cc23)cc1 | 95% (inactive)
COc1cc(C)ccc1Oc1nc(Nc2ccc(N3CCOCC3)cc2)ncc1N=Cc1cc(C(F)(F)F)cc(C(F)(F)F)c1 | 67.4% (inactive)
COc1ccc(-c2ccc3c(N4CCOC[C@@H]4C)nc(N4CCOC[C@@H]4C)nc3n2)cc1CO | 22.6% (inactive)
NS(=O)(=O)c1ccc(C(=O)N/N=C(\CS(=O)(=O)c2ccccc2)c2cc3cc(Br)ccc3o2)cc1 | 115% (inactive)
COc1cc2nc3sc(C(=O)Nc4ccc(C(=O)OC(C)C)cc4)c(C(=O)Nc4ccc(Cl)cc4C)n3c(=O)c2cc1OC | 90.2% (inactive)
CCOC(=O)C(=Cc1ccccc1[N+](=O)[O-])C(=O)OCC | -26.5% (active)
C=CN(C)S(C)(=O)=O | 5.83% (active)
C=C1C(=O)O[C@H]2[C@H]1CC/C(COC(=O)NCC(=O)Nc1ccc(OC)c(C(N)=O)c1O)=C\CC[C@@]1(C)O[C@@H]21 | -7.13% (active)
Cc1cc2c(-c3nc4ccccc4[nH]3)c(O)c(O)cc2c(O)c1-c1c(C)cc2c(-c3nc4ccccc4[nH]3)c(O)c(O)cc2c1O | -11.2% (active)
COc1ccc(/C=C(/c2ccccc2)[N+](=O)[O-])c(OC)c1 | 0.521% (active)
COC(=O)c1c2c(c(C)[n+]([O-])c1C)C(=O)C(NCc1ccc(OC)cc1)=CC2=O | -51.1% (active)
O=c1[nH]c(CN2CCN(c3ccccc3)CC2)nc2c(Br)cc(Br)cc12 | 99.2% (inactive)
CN(C)C(=S)N/N=C\C=N/NC(=S)N(C)C | -23% (active)
Nc1nc(NC2CC2)c2ncn(C3C=CC(CO)C3)c2n1 (stereo not given) | 86.6% (inactive)
O=S(=O)(c1ccc(NCSc2nc3ccccc3s2)cc1)c1ccc(NCSc2nc3ccccc3s2)cc1 | 72.7% (inactive)

SMILES | growth
C=CCn1c(SCC(=O)Nc2ccc(/C(C)=N/O)cc2)nnc1-c1cc(-c2ccc(S(N)(=O)=O)cc2)nc2ccccc12 | 7.74% (active)
CC1(C=O)NC(=O)NC1=O (stereo not given) | 87.5% (inactive)
C=C(C)[C@@H]1C[C@H](O)Cc2cc(F)ccc2N1 | -20.3% (active)
c1ccc(Cn2cc3c(c2-c2ccccc2)CCc2cnoc2-3)cc1 | 35.6% (inactive)
CCOC(=O)c1cn2ncnc(Oc3ccc(NC(=O)NCCN(CC)CC)c(Cl)c3)c2c1C | 100% (inactive)
NC(=O)c1ccc(-c2c3ccccc3cc3c2ccc2ccccc23)cc1 | 15.6% (inactive)
O=C(Nc1cccc(Cn2c(=O)[nH]c3ccc(Oc4ncccn4)cc3c2=O)c1)c1cc(Cl)cc(Cl)c1 | 98.5% (inactive)
Clc1ccc(/C=C/c2nc(N3CCOCC3)c3nc(Cl)c(Cl)cc3n2)cc1 | 98.4% (inactive)
Clc1ccc2c(NCCCN3CCN(c4nc(N5CCOCC5)nc5ccccc45)CC3)ccnc2c1 | -51.5% (active)
CC(O)CN(CC(C)O)N(CC(C)O)CC(C)O (stereo not given) | 102% (inactive)
CCn1cc(C(=O)O)c(=O)c2cc(F)c(N3CCN(S(=O)(=O)c4cccc5ccccc45)CC3)cc21 | -46.2% (active)
Cc1ccc(S(=O)(=O)NCCNc2nccc(-c3c(-c4cccc(N)c4)nc4sccn34)n2)cc1 | 110% (inactive)
Cn1/c(=N\N=C\c2ccccc2OCCO)sc2ccccc21 | 92.5% (inactive)
COc1ccc(CCN2CC=Cn3c2nc2ccccc2c3=O)cc1 | -8.02% (active)
COc1ccc(-c2csc(NC(=O)c3cc(O)c(O)c(O)c3)n2)cc1 | 62.4% (inactive)
Cc1ccc(N2C3c4ccccc4N(S(=O)(=O)c4ccc(C)cc4)C2c2ccccc2N3S(=O)(=O)c2ccc(C)cc2)cc1 | 80.5% (inactive)
OC(c1ccccc1)C(NCc1ccccc1)c1ccccc1 (stereo not given) | 98.4% (inactive)
C#CCNC(=O)c1cccc2c1cc(C)n2-c1nc2c(c(NCc3ccccc3)n1)CCCC2 | 0.47% (active)
O=C(NC1CCCCC1)OCc1c(COC(=O)NC2CCCCC2)c(-c2ccc(Cl)c(Cl)c2)n2c1CCC2 | -35.6% (active)
CC(=O)OCC(=O)O[C@@H]1C[C@]2(C(C)C)O[C@@]1(C)[C@@H]1CC[C@@H](C)[C@H]1[C@@H]2OC(=O)/C=C/c1ccccc1 | 82.6% (inactive)
